Measured values reported in PubChem BioAssay (NCATS).
Results filed as inconclusive are left out. A number with no mark means an inactive call. Calls follow the shape of the dose curve; as a rule, active = well fitted inhibition curve with a large enough effect; inconclusive = small, poorly fitted or top-dose-only effect; inactive = flat fitted curve, though single readings scatter.

What follows are molecules tested against Calcium and integrin-binding protein 1 (Homo sapiens) (UniProt Q99828) (assay: Primary qHTS for Identification of Calcium Integrin Binding Protein 1 (CIB1) Competitor (AID 1508620;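 also: GST tagged CIB1 binding a fluorescein labelled alphaIIb integrin peptide tracer; top concentration of the series differs between compounds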)). Details: CIB1-GST / FITC-alphaIIb peptide fluorescence polarization; series mostly up to 114 µM; activity change, negative = inhibition: at the top concentration.
Calcium and integrin-binding protein 1 (Homo sapiens), sequence (Q99828 whole entry, looked up): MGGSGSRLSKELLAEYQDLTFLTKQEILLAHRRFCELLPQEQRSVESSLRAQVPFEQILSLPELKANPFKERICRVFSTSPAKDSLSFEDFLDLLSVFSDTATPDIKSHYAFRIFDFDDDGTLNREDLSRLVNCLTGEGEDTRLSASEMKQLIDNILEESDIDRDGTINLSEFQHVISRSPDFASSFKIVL
Procedure, shortened: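 Fluorescence polarization competition: CIB1-GST (1 uM final) preincubated with compound 15 min at room temperature, then FITC-labeled alphaIIb peptide (100 nM final) added for another 15 min. Polarization read at Ex 480/Em 540.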
% is scaled to controls: 0 for no effect and ±100 for the full control effect.

Compound | activity change, negative = inhibition
CCC(C)(C#N)O[C@@H]1O[C@H](CO)[C@@H](O)[C@H](O)[C@H]1O (some centres not stated) | 1.7%
C=C1[C@@H]2CC[C@@]3(C)[C@H](c4ccoc4)OC(=O)C[C@]13O[C@H]1CC(=O)C(C)(C)[C@H](C(OC(C)=O)C(=O)OC)[C@]12C (some centres not stated) | 0.775% [at 57.7 µM]
Cc1cccc(NC(=O)N[C@@H]2N=C(c3ccccc3)c3ccccc3N(C)C2=O)c1 | -1.3%
Oc1ccc2c3c1O[C@H]1[C@H](N(CCCl)CCCl)CC[C@@]4(O)[C@@H](C2)N(CC2CC2)CC[C@]314 | -6.34% [at 30.2 µM]
OC1(c2ccc(Cl)cc2)c2ccccc2C2=NCCN21 (configuration not stated) | 1.29%
CCCCCCn1c(=O)c(C(=O)Nc2ccc(C(=O)OCCC)cc2)c(O)c2ccccc21 | -0.851% [at 30.2 µM]
COC1CC(OC2CCC3(C)C(=CCC4C3CCC3(C)C(C(C)OC5OC(COC6OC(CO)C(O)C(O)C6O)C(O)C(O)C5O)CCC43O)C2)OC(C)C1OC1OC(C)C(O)C(OC)C1O (configuration not stated) | 2.93% [at 30.2 µM]
CN1[C@H]2C[C@H](OC(=O)[C@H](CO)c3ccccc3)C[C@@H]1[C@@H](O)C2 | -2.79%
CC1C/C=C/C(O)C(O)CC/C=C/c2cc(O)cc(O)c2C(=O)O1 (configuration not stated) | -5.63% [at 57.7 µM]
COC(=O)[C@@]12C(=O)C(C)C(=O)[C@]1(C)C(C)=C[C@H]1[C@]3(C=O)CC[C@H](OC(C)=O)C(C)(C)[C@H]3CC[C@@]12C (some centres not stated) | -2.12% [at 57.7 µM]
CCC1NC(=O)C2C(Cl)C(Cl)CN2C(=O)C(C(C)O)NC(=O)CC(c2ccccc2)NC(=O)C(CO)NC1=O (configuration not stated) | -3.05% [at 30.2 µM]
C=CC(C)(O)CC/C=C(\C)C(=O)O[C@H]1[C@H](O)[C@@H](CO)O[C@@H](OC(=O)[C@]23CCC(C)(C)CC2C2=CCC4[C@@]5(C)CC[C@H](O[C@@H]6O[C@H](CO[C@@H]7OC[C@H](O)[C@H](O)[C@H]7O[C@@H]7OC[C@@H](O)[C@H](O)[C@H]7O)[C@@H](O)[C@H](O)[C@H]6O)C(C)(C)C5CC[C@@]4(C)[C@]2(C)CC3)[C@@H]1OC1OC(C)C(O[C@@H]2OC[C@@H](O)[C@H](O[C@@H]3OC[C@@H](O)[C@H](O)[C@H]3O)[C@H]2O)C(O)C1O (some centres not stated) | -11.1% [at 12.4 µM]
C[C@]12CC[C@H]3[C@@H]([C@H](O)CC4=CC(=O)CC[C@@]43C)[C@@H]1CC[C@@H]2O | -8.38%
CC(C)[C@@H](CN1CC[C@@](C)(c2cccc(O)c2)[C@@H](C)C1)NC(=O)[C@H]1Cc2ccc(O)cc2CN1 | -5.74%
C[C@@]12C[C@@H](c3ccoc3)OC(=O)C1CC[C@]1(C)[C@H]2[C@H]2C=C[C@]1(O)C(=O)O2 (some centres not stated) | -2.28% [at 57.7 µM]
C[C@H]1C(=O)O[C@H]2[C@H](O)[C@]34C5OC(=O)[C@]3(O[C@@H]3OC(=O)[C@H](O)C34[C@H](C(C)(C)C)[C@H]5O)C12O (some centres not stated) | 2.75% [at 57.7 µM]
Clc1ccc(OCC2=NCCN2)cc1Cl | -6.86%
CN(C)CCc1c[nH]c2ccc(CN3CCN(C)S3(=O)=O)cc12 | -15.7%
CC(C)(C)c1cc(C(C)(C)C)c2c(c1)C(O)(C(F)(F)F)C(=O)O2 (configuration not stated) | -13.3%
CCN1C[C@]2(OC(=O)c3ccccc3NC(C)=O)CC[C@H](OC)[C@@]34[C@@H]2C[C@@H]([C@@H]13)[C@@]1(O)C[C@H](OC)[C@H]2C[C@@H]4[C@]1(O)[C@H]2OC | 0.392%
COC1C(O)C(OC2CCC3(C=O)C(CCC4C3CCC3(C)C(C5=CC(=O)OC5)CCC43O)C2)OC(C)C1OC1OC(CO)C(O)C(O)C1O (configuration not stated) | -1.01% [at 30.2 µM]
C[C@@H]1C(=O)O[C@H]2[C@H](O)[C@@]34[C@@H]5OC(=O)[C@@]3(O[C@@H]3OC(=O)[C@@H](O)[C@@]34[C@H](C(C)(C)C)[C@H]5O)[C@@]12O | 0.599% [at 57.7 µM]
COC1CC(OC2CCC3(C=O)C(CCC4C3CCC3(C)C(C5=CC(=O)OC5)CCC43O)C2)OC(C)C1OC1OC(CO)C(O)C(O)C1O (configuration not stated) | -4.61% [at 30.2 µM]
C/C=C(\C)C(=O)OC1CC2C(CC=C3CC(OC4CC(OC)C(OC5CC(OC)C(OC6OC(C)C(OC7OC(CO)C(O)C(O)C7O)C(OC)C6O)C(C)O5)C(C)O4)CCC32C)C2(O)CCC(C(C)=O)C12C (configuration not stated) | 0% [at 30.2 µM]
COC1=CC(=O)O[C@@H](CCc2ccccc2)C1 | 1.08%
CC(=O)OC1CC(O)C2(C)C(CC(OC(C)=O)C3(C)C2CCC2(C)C(c4ccoc4)C(=O)C4OC423)C1(C)C (configuration not stated) | 5.53% [at 57.7 µM]
CC(=O)O[C@H]1C[C@@H](OC(C)=O)C(C)(C)C2C[C@@H](O)[C@]3(C)C(CC[C@@]4(C)[C@H](C5=CC(=O)OC5O)C[C@H]5O[C@]543)[C@]21C (some centres not stated) | -3.02% [at 57.7 µM]
